Consider ten compounds from PubChem BioAssay AID1429 (The Scripps Research Institute Molecular Screening Center, 2008).

The other results are listed elsewhere or left out. Unmarked numbers belong to inactive results. The source made the active and inactive calls.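 How the source made its calls: active means inhibition above the hit threshold that was computed for the earlier primary screen (cut at about 30% in these data); inactive means the rest.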

In general, inhibition refers to the change of the read-out against control, counted positive when it falls.

The target in the assay is Sphingosine 1-phosphate receptor 3 (Homo sapiens) (UniProt Q99500). In words: S1P3 receptor antagonists, retest, confirmation, cell-based (AID 1429).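 Further: 0% = S1P-stimulated wells and 100% = unstimulated DMSO-only wells.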 The settings on record: CHO S1P3 NFAT-BLA reporter, FRET, antagonist mode; at 4.98 µM; active compounds read high.
Sequence of Sphingosine 1-phosphate receptor 3 (Homo sapiens) (Q99500 whole entry, looked up): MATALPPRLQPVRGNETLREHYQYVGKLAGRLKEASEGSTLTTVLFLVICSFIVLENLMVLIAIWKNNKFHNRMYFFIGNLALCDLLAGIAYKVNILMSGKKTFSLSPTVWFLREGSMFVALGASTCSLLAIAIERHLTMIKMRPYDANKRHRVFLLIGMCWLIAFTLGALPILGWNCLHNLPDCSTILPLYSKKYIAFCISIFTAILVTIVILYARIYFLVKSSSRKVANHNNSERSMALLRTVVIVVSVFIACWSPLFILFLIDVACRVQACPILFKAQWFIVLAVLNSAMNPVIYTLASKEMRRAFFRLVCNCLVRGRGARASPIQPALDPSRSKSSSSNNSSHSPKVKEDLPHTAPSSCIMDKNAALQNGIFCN
Take `CC(=O)c1c(C)[nH]c(C(=O)COC(=O)c2cccc(S(=O)(=O)N(C)c3ccccc3)c2)c1C`: the inhibition was 10.9%.
Then `S=C(NCCc1ccccc1)NCC1CCCO1` (stereo not given), with -4.63%.
For `CCOC(=O)C1=C(C)N=C2c3ccccc3C(=O)C2C1c1ccc(Br)cc1` (stereo not given) the value was 77.8% (active); for `CC[C@H]1CN2CCc3cc(OC)c(OC)cc3[C@@H]2C[C@@H]1C[C@H]1NCCc2cc(OC)c(OC)cc21`, 109% (active); for `CSc1ccc(CN(C)CC(=O)NCc2ccc(F)cc2)cc1`, -9.96%.
As to `Cc1ccc(NC(=O)CN(C)CC(=O)Nc2cccc(F)c2)cc1[N+](=O)[O-]`, the inhibition was 12.6%.
Then `CCN1/C(=C\c2ccc3ccccc3[n+]2CC)Sc2cc(C)ccc21`, with 10.8%; and `CC(C)Oc1ccccc1C(=O)NC(CO)C(=O)O` (stereo not given), with -23.6%.
Then `O=C(N/N=C/c1coc2ccccc2c1=O)c1cc2ccccc2o1`, with -18.6%; and `Nc1c(C(=O)c2cccs2)sc2nsc(SCCN3CCCCC3)c12`, with 18.8%.
